Experimental data as given in the supplement of paper PMC10849652.
The full data set covers some 7,900 targets. This sample favours those with a hit. About 0.6% of all pairs of compound and target were hits. Values without a mark were called inactive.

Legend:
Assay in all cases: log2 fold change, soluble protein after heating vs DMSO (PISA); higher = thermal stabilisation; K562 cells, 10 uM, 30 min; active = over 0.2 and 3.5 SD of the protein, either way, in both replicates (recomputed)
[1] = compound: Cc1ccc(NC(=O)c2ccc(CN3CC[C@H](N(C)C)C3)c(C(F)(F)F)c2)cc1Nc1nccc(-c2cncnc2)n1 [bafetinib]
Summary of the method: (§1)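 K562 cells at 2×10^6 cells/mL were treated for 30 min with 10 μM compound, and aliquots were heated for 3 min over 48°C-58°C before pooling. Extraction used PBS with 0.5% NP-40 at 4°C, and soluble protein was the supernatant after 21,000xg for 90 min, measured by TMTpro 16plex LC-MS/MS with channel sums equalised. Thermal stability values, relative to control samples and from duplicates, are log2 fold changes.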

[2] = compound: Cc1cccc(CC(=O)N2CCc3c2ccc(-c2cn(C)c4ncnc(N)c24)c3F)n1
Summary of the method: as §1

[3] = compound: Cc1cn(-c2cc(NC(=O)c3ccc(C)c(Nc4nccc(-c5cccnc5)n4)c3)cc(C(F)(F)F)c2)cn1 [nilotinib]
Summary of the method: as §1

[4] = compound: Cc1nc(Nc2n[nH]c3c2CN(C(=O)N[C@H](CN(C)C)c2ccccc2)C3(C)C)c2sccc2n1
Summary of the method: as §1

[5] = compound: Cc1nc(Nc2ncc(C(=O)Nc3c(C)cccc3Cl)s2)cc(N2CCN(CCO)CC2)n1 [dasatinib]
Summary of the method: as §1

[6] = compound: Cc1ncc(-c2ccnc(Nc3ccc(S(C)(=O)=O)cc3)n2)n1C(C)C
Summary of the method: as §1

[7] = compound: Cn1cc(-c2ccc3c(c2)CCN3C(=O)Cc2cccc(C(F)(F)F)c2)c2c(N)ncnc21
Summary of the method: as §1

[8] = compound: Cn1cc(-c2ccc3nnc(C(F)(F)c4ccc5ncccc5c4)n3n2)cn1
Summary of the method: as §1

[9] = compound: Cn1cncc1[C@@](N)(c1ccc(Cl)cc1)c1ccc2c(c1)c(-c1cccc(Cl)c1)cc(=O)n2C [tipifarnib]
Summary of the method: as §1

[10] = compound: FC(F)(F)c1ccc(/C=C/c2nc(COc3ccc(CCCCn4ccnn4)cc3)co2)cc1 [mubritinib]
Summary of the method: as §1

[11] = compound: NC(=O)Nc1cc(-c2cccc(F)c2)sc1C(=O)N[C@H]1CCCNC1
Summary of the method: as §1

[12] = compound: NC(=O)c1cnc(N[C@@H]2CCCC[C@@H]2N)nc1Nc1cccc(-n2nccn2)c1
Summary of the method: as §1

[13] = compound: NC1(c2ccc(-c3nc4ccn5c(=O)[nH]nc5c4cc3-c3ccccc3)cc2)CCC1
Summary of the method: as §1

[14] = compound: NCC(=O)Nc1ccc(-n2nc(C(F)(F)F)cc2-c2ccc3c(ccc4ccccc43)c2)cc1
Summary of the method: as §1

[15] = compound: Nc1ccccc1NC(=O)c1ccc(CNC(=O)OCc2cccnc2)cc1 [entinostat]
Summary of the method: as §1

[16] = compound: O=C(CCCCCCC(=O)Nc1ccccc1)NO [vorinostat]
Summary of the method: as §1

[17] = compound: O=C(CCCCCCNC(=O)c1cnc(N(c2ccccc2)c2ccccc2Cl)nc1)NO [citarinostat]
Summary of the method: as §1

[18] = compound: O=C(O)c1ccc2c(c1)nc(Nc1cccc(Cl)c1)c1ccncc12 [silmitasertib]
Summary of the method: as §1

[19] = compound: O=C1NC(=O)C(c2cnc3ccccn23)=C1c1cn2c3c(cc(F)cc13)CN(C(=O)N1CCCCC1)CC2
Summary of the method: as §1

[20] = compound: c1cc(OCCN2CCCCC2)cc(-c2n[nH]c3ccc(-c4nnc[nH]4)cc23)c1
Summary of the method: as §1

UniProt P35749, sequence (P35749 whole entry, looked up): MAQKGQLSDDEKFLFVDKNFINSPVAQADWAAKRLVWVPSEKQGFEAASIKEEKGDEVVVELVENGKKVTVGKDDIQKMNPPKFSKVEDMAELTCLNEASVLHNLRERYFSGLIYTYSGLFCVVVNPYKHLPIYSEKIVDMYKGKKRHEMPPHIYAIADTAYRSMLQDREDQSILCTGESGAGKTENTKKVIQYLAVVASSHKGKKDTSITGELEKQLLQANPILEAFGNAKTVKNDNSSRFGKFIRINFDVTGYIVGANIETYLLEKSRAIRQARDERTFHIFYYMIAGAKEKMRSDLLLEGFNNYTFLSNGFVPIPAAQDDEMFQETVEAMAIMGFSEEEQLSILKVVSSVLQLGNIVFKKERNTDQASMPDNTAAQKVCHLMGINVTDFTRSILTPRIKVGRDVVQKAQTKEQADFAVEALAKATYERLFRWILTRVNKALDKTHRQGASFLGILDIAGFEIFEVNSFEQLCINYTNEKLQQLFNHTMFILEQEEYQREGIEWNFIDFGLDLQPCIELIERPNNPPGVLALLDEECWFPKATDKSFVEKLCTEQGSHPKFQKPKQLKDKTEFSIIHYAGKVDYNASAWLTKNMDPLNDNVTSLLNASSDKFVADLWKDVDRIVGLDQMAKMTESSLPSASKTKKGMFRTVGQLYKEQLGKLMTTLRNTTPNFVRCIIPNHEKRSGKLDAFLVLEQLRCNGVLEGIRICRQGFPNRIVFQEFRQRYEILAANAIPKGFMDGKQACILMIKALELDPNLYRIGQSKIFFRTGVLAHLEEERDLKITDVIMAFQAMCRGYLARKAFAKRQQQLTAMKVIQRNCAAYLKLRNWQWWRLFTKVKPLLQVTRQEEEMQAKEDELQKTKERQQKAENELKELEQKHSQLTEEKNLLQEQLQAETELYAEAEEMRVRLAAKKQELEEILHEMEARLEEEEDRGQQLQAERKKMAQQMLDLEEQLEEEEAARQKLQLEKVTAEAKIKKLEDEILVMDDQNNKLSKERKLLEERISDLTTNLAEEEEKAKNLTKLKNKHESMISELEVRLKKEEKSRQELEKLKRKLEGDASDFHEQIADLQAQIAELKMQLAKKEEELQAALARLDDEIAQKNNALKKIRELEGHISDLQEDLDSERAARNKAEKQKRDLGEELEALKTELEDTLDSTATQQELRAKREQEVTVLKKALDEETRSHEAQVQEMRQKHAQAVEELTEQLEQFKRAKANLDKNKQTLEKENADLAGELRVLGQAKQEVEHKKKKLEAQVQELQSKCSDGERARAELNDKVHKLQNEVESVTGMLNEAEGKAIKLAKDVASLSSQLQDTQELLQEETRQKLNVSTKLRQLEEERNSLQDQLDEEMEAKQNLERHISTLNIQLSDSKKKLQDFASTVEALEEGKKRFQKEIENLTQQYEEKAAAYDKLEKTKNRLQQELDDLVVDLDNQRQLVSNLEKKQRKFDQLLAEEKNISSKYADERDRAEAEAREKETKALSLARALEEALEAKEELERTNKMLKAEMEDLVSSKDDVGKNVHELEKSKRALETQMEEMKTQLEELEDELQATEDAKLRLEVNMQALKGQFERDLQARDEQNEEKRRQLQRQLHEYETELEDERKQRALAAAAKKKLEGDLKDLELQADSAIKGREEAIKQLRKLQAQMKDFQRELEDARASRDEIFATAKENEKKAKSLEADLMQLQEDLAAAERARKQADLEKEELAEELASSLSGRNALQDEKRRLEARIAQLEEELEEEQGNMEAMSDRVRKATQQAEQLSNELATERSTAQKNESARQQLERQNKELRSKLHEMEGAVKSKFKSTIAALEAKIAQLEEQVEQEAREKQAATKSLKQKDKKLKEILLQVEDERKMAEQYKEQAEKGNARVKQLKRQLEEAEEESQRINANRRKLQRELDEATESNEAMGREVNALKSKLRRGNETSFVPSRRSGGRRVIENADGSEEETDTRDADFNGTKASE
UniProt O00566, sequence (O00566 whole entry, looked up): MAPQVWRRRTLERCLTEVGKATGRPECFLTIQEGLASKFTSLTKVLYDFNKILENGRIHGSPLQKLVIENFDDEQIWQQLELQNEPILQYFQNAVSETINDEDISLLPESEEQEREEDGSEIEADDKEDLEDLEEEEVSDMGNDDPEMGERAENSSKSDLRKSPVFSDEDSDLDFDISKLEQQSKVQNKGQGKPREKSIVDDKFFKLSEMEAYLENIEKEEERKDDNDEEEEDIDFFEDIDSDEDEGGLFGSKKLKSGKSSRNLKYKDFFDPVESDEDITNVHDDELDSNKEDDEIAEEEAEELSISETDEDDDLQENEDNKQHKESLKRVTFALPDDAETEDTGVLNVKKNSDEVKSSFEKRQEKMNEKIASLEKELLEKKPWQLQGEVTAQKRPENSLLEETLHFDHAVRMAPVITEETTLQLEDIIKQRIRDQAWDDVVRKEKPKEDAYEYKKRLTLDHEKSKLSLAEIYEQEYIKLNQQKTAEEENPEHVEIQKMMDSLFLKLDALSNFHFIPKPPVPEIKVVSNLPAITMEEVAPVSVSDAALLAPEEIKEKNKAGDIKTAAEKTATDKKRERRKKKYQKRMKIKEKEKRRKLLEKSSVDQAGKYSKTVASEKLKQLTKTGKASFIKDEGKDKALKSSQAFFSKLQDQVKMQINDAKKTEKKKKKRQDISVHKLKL
UniProt Q08J23, sequence (Q08J23 whole entry, looked up): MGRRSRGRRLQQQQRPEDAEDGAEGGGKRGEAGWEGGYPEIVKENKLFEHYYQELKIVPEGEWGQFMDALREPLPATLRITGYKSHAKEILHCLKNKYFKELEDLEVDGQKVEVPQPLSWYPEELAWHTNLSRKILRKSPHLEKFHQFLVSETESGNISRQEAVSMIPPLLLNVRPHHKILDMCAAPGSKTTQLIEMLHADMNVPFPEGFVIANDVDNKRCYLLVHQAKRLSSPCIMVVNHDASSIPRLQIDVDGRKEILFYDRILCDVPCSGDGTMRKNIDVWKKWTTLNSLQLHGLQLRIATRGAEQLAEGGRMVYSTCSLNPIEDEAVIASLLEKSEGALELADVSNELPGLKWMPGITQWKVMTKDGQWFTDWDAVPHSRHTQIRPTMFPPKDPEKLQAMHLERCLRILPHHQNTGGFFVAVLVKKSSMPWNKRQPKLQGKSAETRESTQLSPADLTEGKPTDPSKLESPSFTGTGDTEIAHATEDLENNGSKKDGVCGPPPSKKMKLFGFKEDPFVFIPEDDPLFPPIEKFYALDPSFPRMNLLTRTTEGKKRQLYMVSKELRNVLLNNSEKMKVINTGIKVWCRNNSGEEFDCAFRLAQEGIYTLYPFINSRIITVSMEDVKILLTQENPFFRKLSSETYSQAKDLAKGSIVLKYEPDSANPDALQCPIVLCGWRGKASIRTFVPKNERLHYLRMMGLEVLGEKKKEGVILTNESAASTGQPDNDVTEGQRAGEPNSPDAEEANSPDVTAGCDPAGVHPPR
UniProt Q15014, sequence (Q15014 whole entry, looked up): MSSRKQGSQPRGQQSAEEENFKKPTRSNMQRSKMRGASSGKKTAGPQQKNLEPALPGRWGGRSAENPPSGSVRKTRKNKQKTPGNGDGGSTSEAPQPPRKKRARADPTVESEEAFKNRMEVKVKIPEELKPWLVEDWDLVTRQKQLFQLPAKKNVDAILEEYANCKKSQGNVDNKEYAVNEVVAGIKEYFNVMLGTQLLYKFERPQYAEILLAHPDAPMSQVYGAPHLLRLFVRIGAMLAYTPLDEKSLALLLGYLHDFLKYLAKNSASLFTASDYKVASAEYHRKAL
UniProt Q96MF7, sequence (Q96MF7 whole entry, looked up): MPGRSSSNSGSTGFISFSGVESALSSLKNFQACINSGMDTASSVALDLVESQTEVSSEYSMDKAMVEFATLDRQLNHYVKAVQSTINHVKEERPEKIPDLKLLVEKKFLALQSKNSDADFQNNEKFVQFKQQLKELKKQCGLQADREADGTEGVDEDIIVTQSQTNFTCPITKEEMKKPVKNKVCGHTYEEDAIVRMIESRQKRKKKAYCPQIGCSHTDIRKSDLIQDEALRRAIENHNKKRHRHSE
UniProt Q96DE0, sequence (Q96DE0 whole entry, looked up): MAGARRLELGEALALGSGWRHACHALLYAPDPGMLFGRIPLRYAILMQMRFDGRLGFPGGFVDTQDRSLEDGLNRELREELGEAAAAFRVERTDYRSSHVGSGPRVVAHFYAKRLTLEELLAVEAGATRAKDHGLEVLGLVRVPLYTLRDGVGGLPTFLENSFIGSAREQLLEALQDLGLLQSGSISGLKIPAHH
UniProt Q9NRP0, sequence (Q9NRP0 whole entry, looked up): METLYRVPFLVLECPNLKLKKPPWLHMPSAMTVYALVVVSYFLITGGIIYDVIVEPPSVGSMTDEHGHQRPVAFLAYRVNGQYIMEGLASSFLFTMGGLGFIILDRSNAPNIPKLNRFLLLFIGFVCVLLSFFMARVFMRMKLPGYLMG
UniProt Q9BUB5, sequence (Q9BUB5 whole entry, looked up): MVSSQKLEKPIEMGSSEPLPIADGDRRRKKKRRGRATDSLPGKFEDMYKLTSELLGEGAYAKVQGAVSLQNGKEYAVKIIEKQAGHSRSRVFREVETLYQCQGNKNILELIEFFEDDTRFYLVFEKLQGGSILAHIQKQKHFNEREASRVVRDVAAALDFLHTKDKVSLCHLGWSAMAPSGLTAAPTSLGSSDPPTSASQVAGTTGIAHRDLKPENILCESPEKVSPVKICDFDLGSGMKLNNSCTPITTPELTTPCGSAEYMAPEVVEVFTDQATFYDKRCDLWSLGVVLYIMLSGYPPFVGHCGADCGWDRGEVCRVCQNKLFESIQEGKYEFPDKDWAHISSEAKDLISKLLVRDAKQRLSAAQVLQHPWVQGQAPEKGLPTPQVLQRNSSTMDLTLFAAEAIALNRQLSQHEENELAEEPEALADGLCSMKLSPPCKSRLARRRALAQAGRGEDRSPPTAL

| Target | log2 fold change [1] | log2 fold change [2] | log2 fold change [3] | log2 fold change [4] | log2 fold change [5] | log2 fold change [6] | log2 fold change [7] | log2 fold change [8] | log2 fold change [9] | log2 fold change [10] | log2 fold change [11] | log2 fold change [12] | log2 fold change [13] | log2 fold change [14] | log2 fold change [15] | log2 fold change [16] | log2 fold change [17] | log2 fold change [18] | log2 fold change [19] | log2 fold change [20] |
| --- | --- | --- | --- | --- | --- | --- | --- | --- | --- | --- | --- | --- | --- | --- | --- | --- | --- | --- | --- | --- |
| MRPL50 (UniProt Q8N5N7) | -0.079 | -0.035 | 0.008 | 0.114 | 0.183 | -0.064 | 0.022 | 0.117 | -0.163 | -0.039 | 0.024 | 0.154 | 0.035 | 0.074 | 0.059 | -0.102 | 0.051 | 0.006 | -0.078 | -0.078 |
| MYH11 isoform 2 (UniProt P35749) | -0.055 | -0.016 | 0.05 | 0.014 | -0.027 | -0.025 | 0.039 | -0.001 | 0.005 | 0.007 | 0.056 | 0.018 | -0.017 | 0.046 | 0.015 | 0.121 | 0.027 | -0.003 | -0.009 | -0.034 |
| OXSM (UniProt Q9NWU1) | -0.063 | -0.034 | 0.029 | -0.002 | 0.031 | -0.015 | 0.029 | 0.021 | -0.009 | 0.023 | 0.016 | 0.068 | -0.026 | 0.049 | -0.019 | -0.028 | 0.037 | -0.04 | -0.011 | -0.015 |
| MPHOSPH10 (UniProt O00566) | 0.137 | -0.045 | -0.055 | -0.028 | 0.138 | -0.199 | -0.259 | -0.001 | 0.246 | -0.069 | 0.089 | 0.016 | 0.186 | 0.064 | 0.017 | 0.045 | 0.062 | 0.112 | 0.067 | -0.169 |
| NSMCE2 (UniProt Q96MF7) | -0.059 | 0.282 (active) | 0.014 | -0.202 | 0.025 | 0.016 | 0.016 | -0.104 | 0.008 | 0.009 | 0.065 | -0.027 | -0.008 | -0.046 | -0.115 | 0.128 | -0.04 | 0.055 | -0.068 | -0.069 |
| MORF4L2 (UniProt Q15014) | 0.026 | -0.055 | 0.009 | 0.01 | 0.045 | -0.005 | -0.087 | -0.131 | 0.059 | -0.076 | 0.021 | 0.047 | 0.123 | 0.027 | -0.066 | 0.04 | -0.044 | 0.087 | 0.04 | -0.121 |
| MMS19 isoform 8 (UniProt Q96T76) | -0.014 | 0.092 | -0.038 | -0.027 | -0.205 | -0.002 | -0.021 | 0.02 | -0.055 | -0.019 | 0.01 | -0.026 | -0.157 | -0.072 | 0.066 | 0.017 | 0.097 | 0.085 | -0.003 | -0.007 |
| OSTC (UniProt Q9NRP0) | -0.137 | 0.027 | -0.047 | -0.013 | -0.059 | -0.029 | 0.057 | 0.069 | -0.013 | 0.044 | -0.062 | 0.028 | -0.107 | -0.134 | 0.039 | -0.001 | 0.074 | -0.011 | 0.05 | -0.067 |
| MKNK1 (UniProt Q9BUB5) | 0.088 | 0.057 | 0 | 0.059 | -0.115 | -0.04 | 0.117 | -0.183 | -0.101 | 0.03 | 0.226 | -0.157 | -0.158 | -0.059 | -0.026 | -0.025 | 0.025 | 0.012 | 0.019 | -0.042 |
| MRPS33 (UniProt Q9Y291) | 0.123 | 0.125 | -0.129 | 0.064 | 0.031 | -0.04 | -0.033 | 0.028 | -0.003 | 0.106 | 0.019 | 0.02 | -0.032 | 0.046 | 0 | 0.035 | 0.039 | -0.066 | 0.016 | -0.052 |
| NUDT16 (UniProt Q96DE0) | -0.044 | -0.035 | 0 | 0.015 | 0.058 | -0.049 | 0.107 | 0.019 | -0.02 | 0.049 | 0.02 | 0.08 | -0.01 | 0.205 (active) | 0 | -0.069 | 0.018 | 0.016 | -0.106 | 0.034 |
| NSUN2 (UniProt Q08J23) | -0.059 | 0.056 | -0.038 | -0.271 | -0.146 | -0.222 | -0.034 | -0.053 | -0.033 | -0.045 | 0.029 | -0.246 | -0.106 | -0.027 | 0.01 | 0.137 | 0.013 | 0.046 | -0.026 | -0.075 |
